PubChem BioAssay (NCI)
The panel holds about 79,000 compounds, 15% with a hit somewhere; the sample as a whole holds those more often. Activity calls are given as the source filed them. Cut-off read from the data, not from the text of the source: active = growth inhibition above about 70%; inactive = the rest.

Experiment: NCI Yeast Anticancer Drug Screen. Data for the wt1 strain (AID 149);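 note: 0% = growth of vehicle-treated wt1 cultures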
Settings: S. cerevisiae wt1 strain (SPY 50644) growth inhibition, hits give high values
Procedure: Growth inhibition of yeast strains with defined genetic alterations is measured as a screen for potential anti-cancer activity. Selected strains with alterations in DNA damage repair or cell cycle control were exposed to compounds and growth inhibition was measured relative to vehicle treated controls. The strain used in this assay is wt1

Measured: growth inhibition

CCc1ccc(NS(=O)(=O)c2ccccc2)c([N+](=O)[O-])c1
inactive: at 1.2 µM 1% | at 3.7 µM 6% | at 11.0 µM 2% | at 33.0 µM 5% | at 100.0 µM 46%

c1ccc2c(c1)-c1nc3ccccc3cc1C2N1CCOCC1 (stereo not given)
inactive: at 1.2 µM 1% | at 3.7 µM 2% | at 11.0 µM 4% | at 33.0 µM 2% | at 100.0 µM 5%

COc1ccc(Br)c(C(=O)Sc2nnnn2-c2cccc(Cl)c2)c1
inactive: at 1.2 µM 5% | at 3.7 µM 17% | at 11.0 µM 22% | at 33.0 µM 33%
active: at 100.0 µM 93%

Cc1ccc(CCC2=CCCc3c2ccc2ccccc32)cc1
inactive: at 1.2 µM -3% | at 3.7 µM -4% | at 11.0 µM -5% | at 33.0 µM -8% | at 100.0 µM -9%

COc1ccc2nc3cccc([N+](=O)[O-])c3c(NCCN(CCO)CCO)c2c1
active: at 33.0 µM 73% | at 100.0 µM 77%
inactive: at 1.2 µM -2% | at 3.7 µM 6% | at 11.0 µM 31%

CSC(=S)Nc1cccc(C)n1
inactive: at 1.2 µM -35% | at 3.7 µM -24% | at 11.0 µM -25% | at 33.0 µM -15% | at 100.0 µM 3%

c1ccc(-c2nc3cccnc3s2)cc1
inactive: at 1.2 µM -2% | at 3.7 µM -4% | at 11.0 µM -2% | at 33.0 µM -2% | at 100.0 µM 0%

COc1ccccc1C(=O)OCC1CCCN2CCCCC12 (stereo not given)
active: at 33.0 µM 76% | at 100.0 µM 98%
inactive: at 1.2 µM 0% | at 3.7 µM -7% | at 11.0 µM 7%
